Bioassay records (PubChem)
Sampled rows, rich in hits. Any-hit rate of the full collection: about 13%.
USP8 block – blocks human USP8 ubiquitin-rhodamine cleavage; purified USP8, Ub-rhodamine cleavage fluorescence, 30 min; inhibition, % at 20 µM; hit rate 4.2% among 47,000
Target sequence (P40818 whole entry, looked up): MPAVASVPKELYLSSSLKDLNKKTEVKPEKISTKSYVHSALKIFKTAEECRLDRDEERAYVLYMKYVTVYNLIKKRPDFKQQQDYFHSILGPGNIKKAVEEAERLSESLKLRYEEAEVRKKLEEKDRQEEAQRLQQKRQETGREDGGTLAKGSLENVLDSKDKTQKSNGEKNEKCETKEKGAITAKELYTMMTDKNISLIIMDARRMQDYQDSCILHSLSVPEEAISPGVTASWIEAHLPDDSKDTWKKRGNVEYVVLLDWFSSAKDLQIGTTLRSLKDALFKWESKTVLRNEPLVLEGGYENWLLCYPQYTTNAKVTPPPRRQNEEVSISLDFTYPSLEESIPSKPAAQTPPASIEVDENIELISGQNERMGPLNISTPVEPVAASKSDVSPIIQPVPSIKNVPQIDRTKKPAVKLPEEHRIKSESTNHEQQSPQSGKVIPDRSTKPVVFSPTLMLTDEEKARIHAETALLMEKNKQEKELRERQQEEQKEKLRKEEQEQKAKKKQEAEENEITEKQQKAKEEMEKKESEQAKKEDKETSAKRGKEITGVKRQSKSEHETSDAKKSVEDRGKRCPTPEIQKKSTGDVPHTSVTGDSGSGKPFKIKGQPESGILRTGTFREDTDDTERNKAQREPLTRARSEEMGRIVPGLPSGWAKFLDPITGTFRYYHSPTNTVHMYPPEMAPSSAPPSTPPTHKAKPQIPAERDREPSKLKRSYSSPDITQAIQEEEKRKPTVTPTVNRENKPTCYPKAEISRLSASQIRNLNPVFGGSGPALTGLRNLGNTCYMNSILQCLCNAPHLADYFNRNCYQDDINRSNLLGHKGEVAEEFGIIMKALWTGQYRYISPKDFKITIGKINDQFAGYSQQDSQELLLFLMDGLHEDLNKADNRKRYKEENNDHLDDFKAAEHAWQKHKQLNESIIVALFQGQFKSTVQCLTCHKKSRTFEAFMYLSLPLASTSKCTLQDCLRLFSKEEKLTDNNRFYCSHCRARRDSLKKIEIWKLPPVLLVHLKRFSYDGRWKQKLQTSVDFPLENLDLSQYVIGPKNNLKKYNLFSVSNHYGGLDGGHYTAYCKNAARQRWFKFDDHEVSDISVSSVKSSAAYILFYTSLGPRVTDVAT
USP28 block – blocks human USP28 ubiquitin-rhodamine cleavage; Q96RU2; purified USP28, Ub-rhodamine cleavage fluorescence, 30 min; inhibition, % at 25 µM; hit rate 3% among 47,000; AID 1645857
USP10 block – blocks human USP10 ubiquitin-rhodamine cleavage. Q14694. purified USP10, Ub-rhodamine fluorescence, 60 min. inhibition, % at 20 µM. hit rate 1.1% among 47,000
OTUD3 inh – blocks human OTUD3 ubiquitin-rhodamine cleavage | Q5T2D3 | purified OTUD3, Ub-rhodamine fluorescence, 2 h | inhibition, % at 25 µM | hit rate 0.7% among 47,000 | AID 1645858
USP17 block – inhibitors of human USP17 deubiquitinase. A8MUK1. purified USP17, Ub-rhodamine cleavage fluorescence, 3 h. inhibition, % at 50 µM. hit rate 6.5% among 47,000. AID 1645855
USP30 block – blocks human USP30 ubiquitin-rhodamine cleavage; Q70CQ3; purified USP30, Ub-rhodamine cleavage fluorescence; inhibition, % at 25 µM; hit rate 5.3% among 47,000; AID 1645860
Large screens that a line does not name were inactive. Cut-off read from the data, not from the text of the source: active = inhibition above about 30%; inactive = the rest.

COc1ccc(C(=O)Nc2cc(C)c(O)c(-c3nc4ncccc4o3)c2)cc1Cl	none
COc1ccc(Cl)cc1-n1nnc(C(=O)Nc2ccc(C)cc2C)c1C	USP17 block 31
COc1ccc2c(c1)[nH]c1c(=O)n(Cc3ccccc3)cnc12	USP17 block 71, USP30 block 73
O=C(CSc1ncnc2c1oc1ccccc12)Nc1cc(Cl)ccc1Cl	none
CCOCCCn1c(=O)[nH]c(=O)c2c(N)c(C(=O)c3ccc(OC)c(OC)c3)sc21	none
CN(c1ccccc1)S(=O)(=O)c1cccc(NS(=O)(=O)c2ccc3c(c2)OCCO3)c1	none
O=S(=O)(Nc1ccccc1-c1ccccc1)c1ccccc1F	none
O=S(=O)(Nc1ccc(Oc2ccccc2)cc1)c1ccccc1F	USP28 block 32, USP17 block 34, USP30 block 41
COc1ccc(-n2c(Cc3cccn3C)nnc2SCC(=O)Nc2cc(C)on2)cc1	none
O=S1(=O)N=C(N2CCC3(CC2)OCCO3)c2ccccc21	none
O=C(Cn1cnc2cc([N+](=O)[O-])ccc2c1=O)N1CCC(Cc2ccccc2)CC1	none
Cc1c(C(=O)N2CCCN(S(=O)(=O)c3ccc(F)cc3)CC2)oc2ccc(F)cc12	none
Cc1ccc(NC(=O)Cn2cc(S(=O)(=O)N3CCOCC3)ccc2=O)cc1	none
Cc1ccc(-c2[nH]c3ccccc3c2C2c3ccccc3C(=O)N2CC(=O)O)cc1 (centres undefined)	USP8 block 61
CN(C(=O)C1CCN(S(=O)(=O)c2cccc3nsnc23)CC1)c1ccc(Br)cc1	none
O=C(Nc1ccc2[nH]c(=O)[nH]c2c1)c1cc2c(s1)CCCCC2	USP8 block 53
CCCOc1ccc(C(=O)Nc2ccc(OCC)c3ncccc23)cc1	none
N#Cc1cc(C(=O)c2cc(F)ccc2O)cn(-c2ccccc2F)c1=O	none
Cc1ccc(C(C)C)c(OCC(=O)Nc2ccc(S(=O)(=O)Nc3cc(C)nc(C)n3)cc2)c1	none
Cc1ccc(C(=O)NC(C(=O)OCC(=O)c2cc(C)n(-c3ccc4c(c3)OCO4)c2C)C(C)C)cc1 (centres undefined)	USP8 block 52
Cc1ccc(Cn2nnc(C(=O)NCc3ccco3)c2-n2cccc2)cc1	USP28 block 57.5
CCn1nnc2c(NCc3ccc(OC)cc3)ncnc21	none
CCOC(=O)N1CCN(C(=O)c2ccc(NCc3ccc(F)cc3)c(S(=O)(=O)Nc3cccc(C(F)(F)F)c3)c2)CC1	USP10 block 56
CC(=O)Cn1cnc2cc(-c3ccccc3)sc2c1=O	none
CCc1cc2c(=O)[nH]c(Cc3ccc(OC)cc3)nc2s1	USP8 block 35, USP17 block 58, USP30 block 40
CCC(Sc1cccc(NC(=O)C2CCCCC2)c1)C(=O)Nc1cc([N+](=O)[O-])ccc1C (centres undefined)	USP8 block 62.7
COC1=C(OC)C(=O)C(C/C=C(/C)CC/C=C(\C)CC/C=C(\C)CC/C=C(\C)CC/C=C(\C)CC/C=C(\C)CCC=C(C)C)=C(C)C1=O	none
Cc1cc(N2CC(C)OC2=O)nc(C2CCN(C(=O)C(C)(C)C)CC2)n1 (centres undefined)	none
Cc1ccc(NC(=O)Cn2cc(C(=O)c3ccccc3)c(=O)c3cc(C)ccc32)cc1	USP8 block 83, USP10 block 44
FC(F)(F)c1cnc(/C=C/Nc2cccc(Oc3ncc(C(F)(F)F)cc3Cl)c2)c(Cl)c1	USP8 block 75
CNc1cncc(C2CCCN2C(=O)Cc2c(C)nc3ccccn23)n1 (centres undefined)	none
C[C@@H]1[C@H]2CC(C)(C)C[C@H]2[C@H](O)C2=C(C(=O)OC2)[C@@H]1O	none
CN1CCCC12CCCN(C(=O)c1cccc(Cl)c1)C2 (centres undefined)	none
CCOc1ccc(Nc2nc3ccccc3nc2Nc2cc(C)nn2-c2ccc([N+](=O)[O-])cc2)cc1	USP17 block 41.9
Cc1cc(C)c(NC(=O)Cn2c(SCc3cccc(F)c3)nc3cccnc32)c(C)c1	USP8 block 56.9, USP28 block 39.8, USP17 block 63.9, USP30 block 73.3
CCCn1c(=O)c(-c2ccc(C(=O)NCc3ccc(OC)cc3)cc2)nc2cccnc21	USP8 block 65, USP10 block 33, USP17 block 87, USP30 block 32
O=C(c1ccccc1F)N1CCC(c2nc3ccccc3o2)CC1	none
Cc1csc2ncc(C(=O)NCCc3ccc(Cl)cc3)c(=O)n12	USP17 block 37
COc1cccc2cc(C(=O)NCCOC34CC5CC(CC(C5)C3)C4)c(=O)oc12	none
